From PubChem BioAssay (Tox21)
Inconclusive results are not listed. Active and inactive are the calls of the source. Unless noted, calls follow the shape of the dose curve; as a rule, active = well fitted curve in the direction sought with a large enough effect in the repeat runs; inconclusive = weak or mixed curves; inactive = no such curve, though single readings can be large; an effect the other way counts as inactive or inconclusive.

Assays:
[1] = qHTS assay to identify small molecule antagonists of the thyroid receptor (TR) signaling pathway - cell viability counter screen (AID 743064); also: nearly all actives have a fitted effect of over 50% in size
Procedure, shortened: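 Counter screen for cytotoxicity: compound plus T3 (1 nM final) on GH3.TRE-Luc cells, 23.5 h at 37 °C, then fluorescence viability readout with CellTiter-Fluor.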

[2] = qHTS assay to identify small molecule antagonists of the thyroid receptor (TR) signaling pathway (AID 743065); also: series mostly up to about 70 µM; nearly all actives have a fitted effect of over 55% in size
Procedure, shortened: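 GH3.TRE-Luc rat pituitary cells (two TREs driving luciferase) were dosed with compound, then stimulated with 1 nM T3 (final) for 23.5 h at 37 C. ONE-Glo luminescence was the read-out, with CellTiter-Fluor fluorescence as the cytotoxicity counter-screen.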

[3] = test system: thyroid hormone receptor (rat, GH3 cells); assay: qHTS assay to identify small molecule agonists of the thyroid receptor (TR) signaling pathway (AID 743066; calls by dose curve)
[4] = target: Estrogen receptor (Homo sapiens) (UniProt P03372); assay: qHTS assay to identify small molecule antagonists of the estrogen receptor alpha (ER-alpha) signaling pathway (AID 743069; active = well fitted curve in the direction sought with a large enough effect in the signal ratio in the repeat runs, not every such curve was filed as active; the % refers to the signal ratio)
Procedure, shortened: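 Beta-lactamase FRET fluorescence is read after 2 hr at room temperature with LiveBLAzer B/G substrate. Before that, ER-alpha-bla HEK293 cells sit 4 hr after plating, then receive compound plus 17beta-estradiol and incubate 18 hr at 37C.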

[5] = qHTS assay to identify small molecule antagonists of the estrogen receptor alpha (ER-alpha) signaling pathway - cell viability counter screen (AID 743074; calls by dose curve;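 also: HEK293 cells carrying ER-alpha-UAS-bla reporter stimulated with 17beta-estradiol; nearly all actives have a fitted effect of over 45% in size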)
[6] = target: Estrogen receptor (Homo sapiens) (UniProt P03372); assay: qHTS assay to identify small molecule agonists of the estrogen receptor alpha (ER-alpha) signaling pathway (AID 743075; calls by dose curve;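 also: HEK293 GripTite cells with ER-alpha and UAS-driven beta-lactamase reporter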)
[7] = target: Estrogen receptor (Homo sapiens) (UniProt P03372); assay: qHTS assay to identify small molecule agonists of the estrogen receptor alpha (ER-alpha) signaling pathway using the BG1 cell line (AID 743079); also: nearly all actives have a fitted effect of over 20% in size
[8] = qHTS assay to identify small molecule antagonists of the estrogen receptor alpha (ER-alpha) signaling pathway using the BG1 cell line (AID 743080; calls by dose curve;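 also: BG1 cells stimulated with 17beta-estradiol alongside compound; series mostly up to about 70 µM; nearly all actives have a fitted effect of over 25% in size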)
Procedure, shortened: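 Luminescence from a 4×ERE-luciferase reporter in BG1-Luc-4E2 cells served as read-out. Cells, pre-cultured 5 days in stripped-serum phenol-red-free medium, were exposed to compound with 17beta-estradiol co-stimulation for 21.5 h at 37 C.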

[9] = qHTS assay to identify small molecule antagonists of the estrogen receptor alpha (ER-alpha) signaling pathway using the BG1 cell line - cell viability counter screen (AID 743081);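 also: compound given together with 17beta-estradiol as the ER stimulus; series mostly up to about 70 µM; nearly all actives have a fitted effect of over 45% in size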
Aromatase (Homo sapiens) = Aromatase (Homo sapiens) (UniProt P11511); assay: qHTS assay to identify aromatase inhibitors (AID 743083); also: series mostly up to about 70 µM; nearly all actives have a fitted effect of over 55% in size
[10] = qHTS assay to identify aromatase inhibitors - cell viability counter screen (AID 743084);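 also: cells stimulated with testosterone during compound exposure; nearly all actives have a fitted effect of over 55% in size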
[11] = target: Aryl hydrocarbon receptor (Homo sapiens) (UniProt P35869); assay: qHTS assay to identify small molecule that activate the aryl hydrocarbon receptor (AhR) signaling pathway (AID 743085);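 also: HG2L7.5c1 human HepG2 liver cells with stably integrated DRE-driven firefly reporter; series mostly up to about 70 µM; nearly all actives have a fitted effect of over 15% in size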
Procedure, shortened: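 Measured in HG2L7.5c1 cells: CellTiter-Fluor signal (30 min incubation, 37C) for viability, then luciferase luminescence (30 min, room temperature). Compound contact time was 24 h at 37C, following a 5 h pre-incubation.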

[12] = qHTS assay to identify small molecule that activate the aryl hydrocarbon receptor (AhR) signaling pathway - cell viability counter screen (AID 743086);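 also: HepG2 liver cells carrying the AhR DRE luciferase reporter; series mostly up to about 70 µM; nearly all actives have a fitted effect of over 45% in size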
Procedure, shortened: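 HepG2-AhR-luc (HG2L7.5c1) cells, 4000/well, treated 24 h at 37 C with compound; viability measured as CellTiter-Fluor fluorescence after 30 min in the same wells as the luciferase read.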

[13] = target: Peroxisome proliferator-activated receptor gamma (Homo sapiens) (UniProt P37231); assay: qHTS assay to identify small molecule agonists of the peroxisome proliferator-activated receptor gamma (PPARg) signaling pathway (AID 743094; active = well fitted activation curve with a large enough effect in the signal ratio in the repeat runs, not every such curve was filed as active; the % refers to the signal ratio)
Procedure, shortened: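 HEK293H PPARg-bla cells, 5 h settle at 37C/5% CO2; compound (DMSO) 17 h, 37C; B/G FRET substrate 1 h RT; fluorescence intensity read-out. qHTS format.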

[14] = target: Peroxisome proliferator-activated receptor gamma (Homo sapiens) (UniProt P37231); assay: qHTS assay to identify small molecule antagonists of the peroxisome proliferator-activated receptor gamma (PPARg) signaling pathway (AID 743191; calls by dose curve; also: series mostly up to about 63 µM; nearly all actives have a fitted effect of over 30% in size)
Procedure, shortened: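 GeneBLAzer PPARg UAS-bla HEK293H cells, 5 h post-plating, exposed to compounds 17 h at 37C. LiveBLAzer B/G FRET substrate added for 1 h at room temperature; beta-lactamase reporter read by fluorescence intensity.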

[15] = qHTS assay to identify small molecule antagonists of the peroxisome proliferator-activated receptor gamma (PPARg) signaling pathway - cell viability counter screen (AID 743194); also: nearly all actives have a fitted effect of over 55% in size
Procedure, shortened: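 Cytotoxicity counter screen in PPARg-bla HEK293H cells, same wells as reporter assay. Compounds plus 50 nM rosiglitazone (final) for 17 h at 37 C, then viability read by CellTiter-Glo luminescence.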

[16] = qHTS assay for small molecule agonists of the antioxidant response element (ARE) signaling pathway (AID 743202; active = well fitted activation curve with a large enough effect in the signal ratio in the repeat runs, not every such curve was filed as active; the % refers to the signal ratio)
Procedure, shortened: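 HepG2 ARE-bla reporter line, 2,000 cells/well; 5 h preincubation 37 C/5% CO2; compound (DMSO) 16 h 37 C; B/G FRET substrate 2 h RT; fluorescence intensity.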

[17] = qHTS assay for small molecule agonists of the antioxidant response element (ARE) signaling pathway - cell viability counter screen (AID 743203; calls by dose curve; also: nearly all actives have a fitted effect of over 55% in size)
Procedure, shortened: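 Luminescence read-out (CellTiter-Glo, 30 min at room temperature) measured cell viability in the same wells as the ARE beta-lactamase reporter. HepG2 ARE-bla cells were treated with compounds for 16 hrs at 37C/5% CO2.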

[18] = qHTS assay for small molecule activators of the heat shock response signaling pathway (AID 743210; active = well fitted activation curve with a large enough effect in the signal ratio in the repeat runs, with a control signal flat, not every such curve was filed as active; the % refers to the signal ratio;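 also: HeLa cells with beta-lactamase reporter driven by heat shock elements; series mostly up to about 63 µM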)
Procedure, shortened: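 Beta-lactamase reporter read-out: FRET substrate fluorescence after 2.5 h at RT, following 5 h compound treatment at 37 C of HeLa cells carrying HSE-driven bla reporter; quantitative HTS format.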

[19] = qHTS assay for small molecule activators of the heat shock response signaling pathway - cell viability counter screen (AID 743209); also: nearly all actives have a fitted effect of over 50% in size
Procedure, shortened: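 HSE-bla HeLa; 1500 cells/well; overnight 37 C, 5% CO2; compound 5 h 37 C; LiveBLAzer B/G substrate 2.5 h RT; CellTiter-Glo 30 min RT; luminescence.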

Measured: Potency

Sequence of Aromatase (Homo sapiens) (P11511 whole entry, looked up): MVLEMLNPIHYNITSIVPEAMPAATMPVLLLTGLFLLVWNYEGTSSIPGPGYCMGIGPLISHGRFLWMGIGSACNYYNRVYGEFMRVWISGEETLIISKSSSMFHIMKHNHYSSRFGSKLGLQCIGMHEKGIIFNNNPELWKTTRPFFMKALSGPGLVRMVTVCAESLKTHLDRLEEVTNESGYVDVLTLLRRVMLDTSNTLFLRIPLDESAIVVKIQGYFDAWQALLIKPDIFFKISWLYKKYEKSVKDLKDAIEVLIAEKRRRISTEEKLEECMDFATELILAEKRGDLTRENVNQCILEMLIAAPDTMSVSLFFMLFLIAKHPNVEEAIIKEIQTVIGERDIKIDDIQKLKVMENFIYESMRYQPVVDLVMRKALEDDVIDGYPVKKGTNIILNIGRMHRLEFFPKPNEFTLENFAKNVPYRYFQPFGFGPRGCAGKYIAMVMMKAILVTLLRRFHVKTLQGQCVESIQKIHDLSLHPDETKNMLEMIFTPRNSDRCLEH
Sequence of Estrogen receptor (Homo sapiens) (P03372 whole entry, looked up): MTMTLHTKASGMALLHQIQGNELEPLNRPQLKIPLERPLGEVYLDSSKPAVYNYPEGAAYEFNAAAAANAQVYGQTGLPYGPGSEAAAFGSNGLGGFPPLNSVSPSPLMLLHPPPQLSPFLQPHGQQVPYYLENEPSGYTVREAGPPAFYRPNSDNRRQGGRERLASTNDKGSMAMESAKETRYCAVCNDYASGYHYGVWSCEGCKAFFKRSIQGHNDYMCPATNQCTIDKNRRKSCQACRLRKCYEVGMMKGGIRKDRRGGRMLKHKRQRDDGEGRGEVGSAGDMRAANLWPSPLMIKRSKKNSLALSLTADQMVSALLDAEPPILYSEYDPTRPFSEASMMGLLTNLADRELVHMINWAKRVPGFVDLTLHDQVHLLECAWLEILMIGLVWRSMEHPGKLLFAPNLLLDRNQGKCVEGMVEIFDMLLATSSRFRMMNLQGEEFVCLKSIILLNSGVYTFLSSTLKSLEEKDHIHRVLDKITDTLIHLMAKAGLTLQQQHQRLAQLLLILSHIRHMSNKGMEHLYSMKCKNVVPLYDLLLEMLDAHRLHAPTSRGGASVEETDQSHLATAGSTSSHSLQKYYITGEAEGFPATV
Sequence of Peroxisome proliferator-activated receptor gamma (Homo sapiens) (P37231 whole entry, looked up): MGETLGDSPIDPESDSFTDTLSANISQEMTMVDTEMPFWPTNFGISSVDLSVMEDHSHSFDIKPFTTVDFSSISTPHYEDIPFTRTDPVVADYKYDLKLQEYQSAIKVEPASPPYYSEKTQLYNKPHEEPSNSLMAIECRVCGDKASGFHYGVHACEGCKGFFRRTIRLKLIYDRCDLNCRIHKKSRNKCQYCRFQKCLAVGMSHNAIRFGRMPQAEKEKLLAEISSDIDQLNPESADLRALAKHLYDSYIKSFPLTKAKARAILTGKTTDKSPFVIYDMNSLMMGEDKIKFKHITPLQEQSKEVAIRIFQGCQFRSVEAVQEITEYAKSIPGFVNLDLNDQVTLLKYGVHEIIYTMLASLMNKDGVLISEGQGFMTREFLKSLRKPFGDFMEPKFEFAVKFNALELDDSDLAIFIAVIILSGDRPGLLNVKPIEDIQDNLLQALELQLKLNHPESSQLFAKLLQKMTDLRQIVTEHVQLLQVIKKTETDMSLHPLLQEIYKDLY
Sequence of Aryl hydrocarbon receptor (Homo sapiens) (P35869 whole entry, looked up): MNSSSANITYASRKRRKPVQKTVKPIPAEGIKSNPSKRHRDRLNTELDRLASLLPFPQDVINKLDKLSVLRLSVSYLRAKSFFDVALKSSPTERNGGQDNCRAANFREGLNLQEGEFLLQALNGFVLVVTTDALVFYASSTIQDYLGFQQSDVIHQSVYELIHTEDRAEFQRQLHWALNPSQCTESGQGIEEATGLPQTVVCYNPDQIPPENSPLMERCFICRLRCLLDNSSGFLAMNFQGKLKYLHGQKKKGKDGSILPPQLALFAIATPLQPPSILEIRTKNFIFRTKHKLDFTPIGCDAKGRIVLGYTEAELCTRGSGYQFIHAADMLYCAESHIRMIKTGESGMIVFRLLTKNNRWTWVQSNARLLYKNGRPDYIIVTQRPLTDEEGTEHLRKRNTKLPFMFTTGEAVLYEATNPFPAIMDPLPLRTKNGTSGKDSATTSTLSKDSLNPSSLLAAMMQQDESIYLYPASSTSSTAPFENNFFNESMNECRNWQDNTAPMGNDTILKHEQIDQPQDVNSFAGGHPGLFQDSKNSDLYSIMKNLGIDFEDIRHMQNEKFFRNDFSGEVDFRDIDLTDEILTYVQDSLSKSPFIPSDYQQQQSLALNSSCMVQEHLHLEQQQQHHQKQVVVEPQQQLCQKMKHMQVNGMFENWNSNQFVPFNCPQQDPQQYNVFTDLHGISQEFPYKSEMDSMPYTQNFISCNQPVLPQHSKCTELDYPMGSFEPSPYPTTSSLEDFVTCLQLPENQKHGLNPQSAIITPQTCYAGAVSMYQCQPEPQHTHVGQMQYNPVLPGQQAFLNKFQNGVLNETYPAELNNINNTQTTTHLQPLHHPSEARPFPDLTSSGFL

CC(C)c1cc2c(cc1S(=O)(=O)O)[C@@]1(C)CCC[C@@](C)(C(=O)O)[C@@H]1CC2
not listed: [19]
inactive: all other assays above

O=C(O)c1ccccc1OP(=O)(O)O
not listed: [16] | [17]
inactive: all other assays above

CCCCCSCCCCC
not listed: [14]
inactive: all other assays above

O=C1OC(=O)C2CCCCC12 (configuration not stated)
inactive: all assays above

C1CN(CCOCCN2CCOCC2)CCO1
not listed: [15]
inactive: all other assays above

Cc1ccc(C#N)cc1
not listed: [14] | [15] | [16]
inactive: all other assays above

C[C@@H]1CCN(C(=O)[C@H](CCCN=C(N)N)NS(=O)(=O)c2cccc3c2NC[C@H](C)C3)[C@@H](C(=O)O)C1
inactive: all assays above

Cc1cc2c(cc1S(N)(=O)=O)S(=O)(=O)CCC2
inactive: all assays above
